Data from PubChem BioAssay (NCATS).
Unmarked numbers belong to inactive results. Records with an inconclusive call do not appear. Entries that show only a call come without a potency. Active and inactive are the calls of the source. Unless noted, calls come from the whole dose curve; as a rule, active = well fitted curve in the direction sought with a large enough effect; inconclusive = small, poorly fitted or top-dose-only effect, or another doubt; inactive = no such curve, though single readings can be large; an effect the other way counts as inactive or inconclusive.

How the values were obtained:
[1] = target: Lysosomal acid glucosylceramidase (Homo sapiens) (UniProt P04062); test: Glucocerebrosidase-p2 (AID 348; in the data active = potency below about 10 µM; note: potency is the fitted concentration of half-maximal effect); conditions: purified GBA, blue fluorogenic substrate, 40 min
Lysosomal acid glucosylceramidase (Homo sapiens), sequence (P04062 whole entry, looked up): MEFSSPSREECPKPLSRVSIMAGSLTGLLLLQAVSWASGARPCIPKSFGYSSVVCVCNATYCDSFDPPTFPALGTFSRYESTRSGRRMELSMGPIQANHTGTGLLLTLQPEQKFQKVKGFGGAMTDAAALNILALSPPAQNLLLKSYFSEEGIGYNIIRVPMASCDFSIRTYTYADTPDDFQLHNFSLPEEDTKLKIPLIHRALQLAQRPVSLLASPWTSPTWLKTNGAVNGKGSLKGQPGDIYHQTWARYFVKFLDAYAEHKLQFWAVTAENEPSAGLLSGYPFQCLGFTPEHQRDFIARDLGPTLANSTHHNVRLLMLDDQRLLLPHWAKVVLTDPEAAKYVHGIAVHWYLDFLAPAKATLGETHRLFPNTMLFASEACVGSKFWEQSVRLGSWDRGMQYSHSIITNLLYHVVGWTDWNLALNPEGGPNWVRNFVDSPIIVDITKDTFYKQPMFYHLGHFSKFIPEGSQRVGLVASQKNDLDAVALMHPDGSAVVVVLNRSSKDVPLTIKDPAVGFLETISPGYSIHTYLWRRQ
Procedure, shortened: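 Normal human glucocerebrosidase (0.2 nM) with blue fluorogenic substrate (80 uM final) in citrate/phosphate pH 5.9 with 10mM sodium taurocholate, 0.01% tween-20; 40 min RT, NaOH/glycine stop; fluorescence Ex 365/Em 440; AC50 from a titration from 0.6 nM upwards.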

[2] = AP1 Signaling Pathway (AID 357; active = well fitted curve in either direction with a large enough effect, not every such curve was filed as active); conditions: ME-180 AP-1-bla reporter, EGF-induced, beta-lactamase ratio, 5 h; at 7.69 µM (top of the series) unless noted
Procedure, shortened: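 AP-1-bla ME-180 cells with beta-lactamase reporter under AP-1 response element, stimulated with EC50 EGF; compounds titrated, 5 hours at 37 degrees Celsius. CCF4 read at 460/530 nm ratio; positive and negative modulators judged by AC50.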

[3] = NFAT Signaling Pathway (AID 444; active = well fitted curve in either direction with a large enough effect, not every such curve was filed as active;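 note: carbachol stimulus at about its EC50 of 1 µM final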); conditions: Jurkat NFAT-bla M1, carbachol, beta-lactamase ratio, 5 h; at 7.69 µM (top of the series) unless noted
Procedure, shortened: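 Jurkat cells carrying an NFAT-driven β-lactamase reporter and co-transfected muscarinic M1 receptor were treated with compound plus carbachol (1 uM final, an EC50 level) for 5 h at 37 °C. CCF4 loading followed for 1 h at RT; 460/530 nm ratio gave %activity.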

[4] = Stat Signaling Pathway (AID 446; active = well fitted curve in either direction with a large enough effect, not every such curve was filed as active;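 note: ME-180 cervical cancer cells given 40 pM IL-6 alongside compound; SIE-controlled beta-lactamase reporter measured as 460/530 nm FRET emission ratio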); conditions: ME-180 SIE beta-lactamase reporter, IL-6 stimulated, 5 h; at 7.69 µM (top of the series) unless noted
Procedure, shortened: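 Emission at 460 and 530 nm (excitation 405 nm) reports SIE-controlled beta-lactamase in ME-180 cells. Cells received compound with 40 pM IL-6 for 5 hrs at 37 C; data scaled between 300 pM IL-6 and 125 nM JAK-inhibitor controls.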

[5] = target: Glucocorticoid receptor (Homo sapiens) (UniProt P04150); test: GR-GFP Redistribution (AID 450;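 active = compounds whose dose series gives a full or clear partial fitted curve of increased nuclear translocation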; note: potency is the fitted concentration of half-maximal effect); conditions: U2OS GR-GFP nuclear translocation, laser cytometry, 2 h
Glucocorticoid receptor (Homo sapiens), sequence (P04150 whole entry, looked up, the tested form may be a part): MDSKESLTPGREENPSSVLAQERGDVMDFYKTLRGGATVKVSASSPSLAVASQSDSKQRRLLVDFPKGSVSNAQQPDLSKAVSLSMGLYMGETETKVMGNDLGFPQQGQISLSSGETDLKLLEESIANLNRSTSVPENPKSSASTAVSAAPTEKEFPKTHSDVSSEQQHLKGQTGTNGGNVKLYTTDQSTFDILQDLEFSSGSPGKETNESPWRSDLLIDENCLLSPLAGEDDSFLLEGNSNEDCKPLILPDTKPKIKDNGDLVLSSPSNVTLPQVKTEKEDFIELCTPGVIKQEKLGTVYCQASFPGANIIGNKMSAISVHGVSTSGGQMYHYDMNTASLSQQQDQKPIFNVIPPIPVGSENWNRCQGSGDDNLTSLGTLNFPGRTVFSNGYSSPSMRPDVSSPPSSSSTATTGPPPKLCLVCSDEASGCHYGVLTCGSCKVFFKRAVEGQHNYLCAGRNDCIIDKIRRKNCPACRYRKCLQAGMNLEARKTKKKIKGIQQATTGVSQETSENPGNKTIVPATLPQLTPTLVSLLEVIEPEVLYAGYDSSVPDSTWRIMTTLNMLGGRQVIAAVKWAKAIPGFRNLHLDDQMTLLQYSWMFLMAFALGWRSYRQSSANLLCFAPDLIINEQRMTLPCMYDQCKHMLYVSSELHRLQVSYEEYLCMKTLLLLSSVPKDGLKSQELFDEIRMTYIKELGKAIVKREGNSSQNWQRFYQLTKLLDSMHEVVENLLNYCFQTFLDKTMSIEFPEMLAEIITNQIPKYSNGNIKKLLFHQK

[6] = target: Glucocorticoid receptor (Homo sapiens) (UniProt P04150); test: GR-EFC Redistribution (AID 451; calls by dose curve; note: potency is the fitted concentration of half-maximal effect); conditions: CHO-K1 GR-EFC translocation, beta-gal luminescence, 2 h
Procedure, shortened: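 CHO-K1 cells stably expressing nuclear-localized β-gal enzyme acceptor and GR fused C-terminally to the enzyme donor fragment; ligand-driven nuclear translocation restores β-gal by complementation. Compounds titrated up to 46 uM final, 2 h at 37 °C; luminescence read.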

[7] = target: Mitogen-activated protein kinase 10 (Mus musculus) (UniProt Q61831); test: JNK3 AlphaScreen Assay (AID 530; active = well fitted curve in either direction with a large enough effect, not every such curve was filed as active;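 note: kinase came from lysate of stimulated human HepG2 cells; signal reports phosphorylation of biotinylated GST-cJun 1-79 at Ser73 with 10 µM ATP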); conditions: JNK3 lysate, c-Jun phosphorylation; series mostly up to 57.1 µM
Procedure, shortened: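 Phosphorylation of biotinylated GST-cJun(1-79) at Ser73 is measured by AlphaScreen proximity luminescence. Enzyme is JNK3 in HepG2 lysates activated with interleukin-1beta and tumor necrosis factor alpha; ATP is 10 uM final.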

[8] = target: Dual specificity protein kinase CLK4 (Homo sapiens) (UniProt Q9HAZ1); test: qHTS Assay for Inhibitors of CDC-like Kinase 4 (Kinase-Glo Assay) (AID 1770); conditions: recombinant Clk4, Kinase-Glo ATP depletion luminescence; series mostly up to 66.7 µM; note: nearly all actives have a fitted effect of over 65% in size; note: potency is the fitted concentration of half-maximal effect
Dual specificity protein kinase CLK4 (Homo sapiens), sequence (Q9HAZ1 whole entry, looked up): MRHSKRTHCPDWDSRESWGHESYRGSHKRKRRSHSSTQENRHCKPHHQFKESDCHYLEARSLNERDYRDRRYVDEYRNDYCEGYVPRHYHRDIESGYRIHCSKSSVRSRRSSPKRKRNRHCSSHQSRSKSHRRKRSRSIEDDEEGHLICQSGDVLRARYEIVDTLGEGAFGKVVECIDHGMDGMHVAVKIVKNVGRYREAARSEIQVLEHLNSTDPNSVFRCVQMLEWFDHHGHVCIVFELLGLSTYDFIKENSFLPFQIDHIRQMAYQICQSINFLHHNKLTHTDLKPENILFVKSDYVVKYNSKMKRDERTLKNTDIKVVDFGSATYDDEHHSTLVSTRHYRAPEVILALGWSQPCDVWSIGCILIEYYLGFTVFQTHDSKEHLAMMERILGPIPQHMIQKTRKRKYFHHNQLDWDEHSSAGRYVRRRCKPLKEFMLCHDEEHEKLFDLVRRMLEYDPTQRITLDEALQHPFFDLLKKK
Procedure, shortened: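 25 nM Clk4 with 100 uM RS repeat peptide and 1 uM ATP (final) in Tris pH7.5, 10 mM MgCl2, 4.5 h at room temperature. Remaining ATP measured by Kinase-Glo luciferase luminescence.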

[9] = target: Dual specificity protein kinase CLK4 (Homo sapiens) (UniProt Q9HAZ1); test: qHTS Assay for Inhibitors of CDC-like Kinase 4 (ADP-Glo Assay) (AID 1771); conditions: recombinant CLK4, ADP-Glo luminescence; series mostly up to 80 µM; note: nearly all actives have a fitted effect of over 70% in size; note: potency is the fitted concentration of half-maximal effect
Procedure, shortened: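 Compounds are pin-transferred onto substrate mix (100 uM RS peptide, 1 uM ATP), then 25 nM Clk4 is added. After 1 hr at room temperature, ADP-Glo reagent runs 45 min, detection reagent 30 min, then luminescence is read.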

[10] = target: Dual specificity protein kinase CLK4 (Homo sapiens) (UniProt Q9HAZ1); test: qHTS Assay for Inhibitors of CDC-like Kinase 4 (ADP-FP Assay) (AID 1795); conditions: Transcreener ADP fluorescence polarization; series mostly up to 50 µM; note: nearly all actives have a fitted effect of over 60% in size; note: potency is the fitted concentration of half-maximal effect;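 for activity change, negative = inhibition: recombinant human CLK4 phosphorylating RS repeat peptide at 1 µM ATP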
Procedure, shortened: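 Recombinant Clk4 (6.25 nM) phosphorylated 100 uM RS repeat peptide with 1 uM ATP in 25 mM Tris pH 7.5, 10 mM MgCl2, 0.5 mM EGTA, 2.5 mM DTT, 0.01% Triton X-100 for 1 h. ADP was detected by Transcreener ADP2 competitive fluorescence polarization after 30 min at room temperature.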

[11] = target: Ubiquitin carboxyl-terminal hydrolase 1 (Homo sapiens) (UniProt O94782); test: Inhibitors of USP1/UAF1: Pilot qHTS (AID 504865); conditions: purified USP1/UAF1, Ub-rhodamine cleavage fluorescence; series mostly up to 54.9 µM;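 note: rhodamine fluorescence freed from ubiquitin-rhodamine substrate followed over time; top concentration of the series differs between compounds; nearly all actives have a fitted effect of over 35% in size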
Ubiquitin carboxyl-terminal hydrolase 1 (Homo sapiens), sequence (O94782 whole entry, looked up): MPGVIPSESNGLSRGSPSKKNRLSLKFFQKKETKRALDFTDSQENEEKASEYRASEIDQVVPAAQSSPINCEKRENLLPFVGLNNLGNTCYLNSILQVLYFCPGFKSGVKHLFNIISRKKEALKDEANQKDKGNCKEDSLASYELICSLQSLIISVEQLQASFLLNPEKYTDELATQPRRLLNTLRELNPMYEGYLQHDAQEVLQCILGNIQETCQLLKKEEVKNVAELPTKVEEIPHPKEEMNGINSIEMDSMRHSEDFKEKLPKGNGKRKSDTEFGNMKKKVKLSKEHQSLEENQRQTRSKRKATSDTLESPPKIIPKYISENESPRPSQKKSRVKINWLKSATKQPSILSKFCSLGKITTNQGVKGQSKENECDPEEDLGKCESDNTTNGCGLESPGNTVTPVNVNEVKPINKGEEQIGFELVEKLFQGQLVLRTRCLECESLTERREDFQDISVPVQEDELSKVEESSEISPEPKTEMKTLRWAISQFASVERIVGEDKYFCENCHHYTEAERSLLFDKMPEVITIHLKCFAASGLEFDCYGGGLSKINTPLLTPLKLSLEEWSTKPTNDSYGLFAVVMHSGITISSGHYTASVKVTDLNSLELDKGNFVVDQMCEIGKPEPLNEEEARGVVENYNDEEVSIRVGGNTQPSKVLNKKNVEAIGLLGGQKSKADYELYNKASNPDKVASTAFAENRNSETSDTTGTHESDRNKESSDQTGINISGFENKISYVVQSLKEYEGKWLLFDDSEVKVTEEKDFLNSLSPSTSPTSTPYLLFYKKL
Procedure, shortened: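 USP1/UAF1 complex at 1 nM preincubated 15 min at room temperature with compound, then Ub-Rho substrate added at 150 nM final. Fluorescence (480/540 nm) read kinetically in 50 mM HEPES pH 7.8, 0.5 mM EDTA, 1 mM TCEP, 0.1 mg/ml BSA, 0.01% Tween-20.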

[12] = Primary qHTS for small molecule stabilizers of the endoplasmic reticulum resident proteome: Secreted ER Calcium Modulated Protein (SERCaMP) assay (AID 1508630); conditions: SH-SY5Y GLuc-SERCaMP (Gaussia luciferase released on ER calcium loss) secretion, thapsigargin, luminescence; series mostly up to 38.4 µM
Procedure, shortened: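 The SH-SY5Y reporter protocol was run at 3 concentrations up to 38.3 uM (primary) or 11 concentrations (follow-up): 16 h compound, 100 nM thapsigargin for 4 h, then extracellular luciferase luminescence.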

[13] = target: 3',5'-cyclic-AMP phosphodiesterase 4B (Homo sapiens) (UniProt Q07343); test: qHTS Assay for Inhibitors of PDE-IV (AID 607; active = well fitted activation curve with a large enough effect in the main read-out, with a control signal flat, not every such curve was filed as active); conditions: HEK293 ACTOne CNG channel cells, membrane potential fluorescence; series mostly up to 22.9 µM
3',5'-cyclic-AMP phosphodiesterase 4B (Homo sapiens), sequence (Q07343 whole entry, looked up): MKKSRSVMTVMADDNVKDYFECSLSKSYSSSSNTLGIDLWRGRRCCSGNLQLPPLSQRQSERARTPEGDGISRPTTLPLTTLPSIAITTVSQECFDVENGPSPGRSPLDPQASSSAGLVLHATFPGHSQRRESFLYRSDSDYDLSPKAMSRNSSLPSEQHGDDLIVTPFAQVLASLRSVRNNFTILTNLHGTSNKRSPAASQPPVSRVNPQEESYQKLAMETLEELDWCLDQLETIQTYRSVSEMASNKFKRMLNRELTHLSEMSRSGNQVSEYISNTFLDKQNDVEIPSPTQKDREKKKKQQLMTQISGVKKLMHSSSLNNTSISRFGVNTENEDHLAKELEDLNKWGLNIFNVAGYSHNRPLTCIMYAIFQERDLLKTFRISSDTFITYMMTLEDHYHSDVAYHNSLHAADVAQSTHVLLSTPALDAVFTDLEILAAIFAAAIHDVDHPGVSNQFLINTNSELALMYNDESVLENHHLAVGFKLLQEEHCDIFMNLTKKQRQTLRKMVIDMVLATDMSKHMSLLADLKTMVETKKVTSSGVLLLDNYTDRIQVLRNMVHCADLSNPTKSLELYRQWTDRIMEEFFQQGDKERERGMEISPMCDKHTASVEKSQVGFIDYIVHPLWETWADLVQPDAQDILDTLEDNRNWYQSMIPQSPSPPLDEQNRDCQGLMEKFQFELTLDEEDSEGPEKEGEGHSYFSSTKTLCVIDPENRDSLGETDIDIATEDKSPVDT
Procedure, shortened: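 The readout is membrane depolarisation from a cAMP-sensing CNG channel, detected with a potential dye at ex 535/em 590. Cells were HEK293-derived (endogenous PDE-IV) at 1000 cells/well, titrated up to 22.9 uM final.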

[14] = target: Cytochrome P450 1A2 (Homo sapiens) (UniProt P05177); test: p450-cyp1a2 (AID 410; calls by dose curve; note: potency is the fitted concentration of half-maximal effect); conditions: recombinant CYP1A2, luciferin-ME demethylation, luminescence; series mostly up to 57 µM
Cytochrome P450 1A2 (Homo sapiens), sequence (P05177 whole entry, looked up): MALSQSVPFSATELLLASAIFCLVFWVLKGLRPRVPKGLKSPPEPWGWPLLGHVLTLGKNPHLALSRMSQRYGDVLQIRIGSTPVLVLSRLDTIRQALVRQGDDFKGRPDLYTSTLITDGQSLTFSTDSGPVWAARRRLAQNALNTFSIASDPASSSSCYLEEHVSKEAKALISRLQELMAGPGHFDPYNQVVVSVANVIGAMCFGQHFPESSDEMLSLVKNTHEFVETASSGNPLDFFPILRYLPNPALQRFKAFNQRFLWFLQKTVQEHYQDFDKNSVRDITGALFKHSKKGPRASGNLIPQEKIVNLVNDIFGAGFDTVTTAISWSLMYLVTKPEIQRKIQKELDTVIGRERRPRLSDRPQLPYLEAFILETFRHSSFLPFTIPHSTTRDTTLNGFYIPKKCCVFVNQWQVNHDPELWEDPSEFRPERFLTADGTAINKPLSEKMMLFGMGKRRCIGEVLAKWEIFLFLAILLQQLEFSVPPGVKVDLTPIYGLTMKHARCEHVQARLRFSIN
Procedure, shortened: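 O-Demethylation of luciferin 6' methyl ether by human CYP1A2 is monitored as luciferase luminescence. Substrate sits at Km (100uM); enzyme is 20nM. Values are scaled to 57 uM furafylline as maximal inhibition.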

[15] = target: Cytochrome P450 2C9 (Homo sapiens) (UniProt P11712); test: qHTS Assay for Inhibitors and Substrates of Cytochrome P450 2C9 (AID 883); conditions: recombinant CYP2C9, luciferin-H luminescence, 60 min; series mostly up to 57.1 µM; note: nearly all actives have a fitted effect of over 60% in size
Cytochrome P450 2C9 (Homo sapiens), sequence (P11712 whole entry, looked up): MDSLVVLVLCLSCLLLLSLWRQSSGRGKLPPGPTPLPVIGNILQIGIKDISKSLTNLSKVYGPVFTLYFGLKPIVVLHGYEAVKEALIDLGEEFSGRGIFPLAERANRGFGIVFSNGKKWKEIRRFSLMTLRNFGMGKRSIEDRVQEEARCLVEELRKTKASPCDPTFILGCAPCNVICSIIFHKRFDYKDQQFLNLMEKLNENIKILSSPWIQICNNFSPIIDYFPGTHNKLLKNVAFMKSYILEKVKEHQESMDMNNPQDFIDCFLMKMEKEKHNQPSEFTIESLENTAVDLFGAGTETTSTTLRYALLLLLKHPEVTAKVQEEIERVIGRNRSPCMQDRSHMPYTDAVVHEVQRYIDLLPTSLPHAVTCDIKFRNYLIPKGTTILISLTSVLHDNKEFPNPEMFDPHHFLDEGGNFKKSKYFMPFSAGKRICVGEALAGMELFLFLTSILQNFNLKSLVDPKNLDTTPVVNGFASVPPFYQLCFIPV
Procedure, shortened: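 A luminogenic readout tracked human CYP2C9 (10nM) converting deoxyluciferin (100uM, at KM) in 25mM KPO4 during 60 min at 37C with regenerated NADPH. Values normalized to 57uM sulphaphenazole as complete inhibition.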

[16] = target: Cytochrome P450 3A4 (Homo sapiens) (UniProt P08684); test: qHTS Assay for Activators of Cytochrome P450 3A4 (AID 885); conditions: recombinant CYP3A4, Luciferin-PPXE luminescence, 60 min; series mostly up to 57.1 µM; note: nearly all actives have a fitted effect of over 65% in size
Cytochrome P450 3A4 (Homo sapiens), sequence (P08684 whole entry, looked up): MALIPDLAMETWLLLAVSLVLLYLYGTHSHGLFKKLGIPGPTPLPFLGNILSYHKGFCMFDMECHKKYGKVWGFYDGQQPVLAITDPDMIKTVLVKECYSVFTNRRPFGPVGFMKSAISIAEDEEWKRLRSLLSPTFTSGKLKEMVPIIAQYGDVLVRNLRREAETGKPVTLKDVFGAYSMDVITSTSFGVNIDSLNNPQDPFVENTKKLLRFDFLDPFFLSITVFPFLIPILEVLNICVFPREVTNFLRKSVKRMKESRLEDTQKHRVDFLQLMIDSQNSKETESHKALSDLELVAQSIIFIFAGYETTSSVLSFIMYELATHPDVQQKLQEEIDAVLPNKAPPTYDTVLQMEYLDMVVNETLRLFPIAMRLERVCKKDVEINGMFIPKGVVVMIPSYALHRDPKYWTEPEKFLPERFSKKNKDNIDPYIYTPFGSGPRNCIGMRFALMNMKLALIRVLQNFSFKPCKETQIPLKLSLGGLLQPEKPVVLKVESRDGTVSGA
Procedure, shortened: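 Activators are scored by enhanced luminescence from CYP3A4 conversion of luciferin-PPXE (25uM, equal to KM) to luciferin, after 60 min at RT with an NADPH-regenerating system.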

[17] = target: Cytochrome P450 3A4 (Homo sapiens) (UniProt P08684); test: qHTS Assay for Inhibitors and Substrates of Cytochrome P450 3A4 (AID 884); conditions: recombinant CYP3A4, Luciferin-PPXE luminescence; series mostly up to 57.1 µM; note: potency is the fitted concentration of half-maximal effect; nearly all actives have a fitted effect of over 50% in size
Procedure, shortened: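 Luminescent readout of luciferin produced by CYP3A4 (20 nM) dealkylation of Luciferin-PPXE, 25 uM (its KM). NADPH-driven reaction ran 60 min at RT after 10 min compound preincubation; data scaled to 57 uM ketoconazole as 100% inhibition.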

[18] = qHTS Assay for Identification of Small Molecule Agonists for Hypoxia Response Element Signaling Pathway (AID 914; active = well fitted activation curve with a large enough effect in the signal ratio, with a control signal flat, not every such curve was filed as active; the % refers to the signal ratio; note: potency is the fitted concentration of half-maximal effect); conditions: ME-180 (cervical carcinoma) HRE-bla reporter, beta-lactamase ratio, CoCl2, 17 h; activation: active compounds read high
Procedure, shortened: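 Compounds in a titration series were added to ME-180 reporter cells alongside an EC50 level of CoCl2. After 17 hours, beta-lactamase activity was read as the 460nm/530nm emission ratio of CCF4, giving AC50 values.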

Compound | Potency [1] | activity change, negative = inhibition [2] | activity change, negative = inhibition [3] | activity, negative = inhibition [4] | Potency [5] | Potency [6] | Potency [7] | Potency [8] | Potency [9] | Potency [10] | Potency [11] | outcome [12] | Potency [13] | Potency [14] | Potency [15] | Potency [16] | Potency [17] | Potency [18]
COc1cccc(Cn2c(=O)c(CCc3ccccc3)nc3cnc(N4CCOCC4)nc32)c1 | > 11.4 µM | 0.275% | -19.1% | -8.53% | > 9.22 µM | > 46 µM | inactive | inactive | inactive | inactive | inactive | inactive | – | – | – | – | – | –
COc1cccc(Cn2c(=O)c(-c3ccc(Cl)cc3)nc3cncnc32)c1 | > 11.4 µM | -9.78% | -4.86% | -0.792% | > 9.22 µM | > 46 µM | inactive | inactive | inactive | inactive | inactive | inactive | – | – | – | – | – | –
O=c1c(-c2ccc(Cl)cc2)nc2cnc(Nc3ccccc3)nc2n1C1CC1 | > 11.4 µM | -1.39% | -9.46% | -0.41% | > 9.22 µM | > 46 µM | inactive | inactive | inactive | inactive | inactive | inactive | inactive | – | – | – | – | –
COc1ccc(Oc2ncc3nc(-c4cn(C)c5ccccc45)c(=O)n(C)c3n2)cc1 | > 11.4 µM | -24.2% | – | 1.51% | > 9.22 µM | > 46 µM | inactive | inactive | inactive | inactive | inactive | inactive | inactive | inactive | inactive | inactive | – | –
Cc1cnc(CNc2cc(-c3ccc4c(c3)OCO4)ncn2)cn1 | > 11.4 µM | -3.49% | 7.15% | -3.34% | > 46 µM | > 46 µM | inactive | 3.98 µM (active) | 3.55 µM (active) | 12.6 µM (active) | inactive | inactive | inactive | – | – | – | – | –
COc1ccc(-c2nc3cncnc3n(-c3ccccc3)c2=O)cc1 | > 11.4 µM | -9.87% | -10.5% | -2.81% | > 9.22 µM | > 46 µM | inactive | inactive | inactive | inactive | inactive | inactive | – | – | – | – | – | –
N#CCCn1c(=O)c(-c2ccccc2)nc2cnc(N3CCOCC3)nc21 | > 11.4 µM | 20.5% | – | – | > 9.22 µM | > 46 µM | inactive | inactive | inactive | inactive | inactive | inactive | inactive | 10 µM (active) | – | – | – | –
CCNc1ncc2nc(-c3cccs3)c(=O)n(Cc3cccs3)c2n1 | > 11.4 µM | 9.95% | – | – | > 9.22 µM | > 46 µM | inactive | inactive | inactive | inactive | inactive | inactive | – | 1.26 µM (active) | – | inactive | 6.31 µM (active) | –
CCNc1ncc2nc(-c3cc(F)cc(F)c3)c(=O)n(Cc3ccc(F)cc3)c2n1 | > 11.4 µM | 20.2% | 28.9% | – | – | > 46 µM | inactive | inactive | inactive | inactive | inactive | inactive | inactive | – | – | – | – | 2 µM (active)
COCCn1c(=O)c(C)nc2cnc(N3CCOCC3)nc21 | > 11.4 µM | -1.95% | -1.73% | -12.9% | > 9.22 µM | > 46 µM | inactive | inactive | inactive | inactive | inactive | inactive | inactive | – | – | – | – | –
COc1ccc(-c2nc3cnc(N(C)C)nc3n(C)c2=O)cc1 | > 11.4 µM | 11% | – | 10.4% | > 9.22 µM | > 46 µM | inactive | inactive | inactive | inactive | inactive | inactive | inactive | – | – | – | – | –
Cc1nc2cnc(Oc3ccccc3)nc2n(Cc2cccs2)c1=O | > 11.4 µM | -17.8% | 20.1% | -0.465% | > 9.22 µM | > 46 µM | inactive | inactive | inactive | inactive | – | inactive | inactive | – | – | inactive | – | –
COc1ncc2nc(-c3ccc(Cl)cc3)c(=O)n(Cc3cccs3)c2n1 | > 11.4 µM | -16.7% | 2.52% | -18.3% | > 9.22 µM | > 46 µM | inactive | inactive | inactive | inactive | inactive | inactive | inactive | – | – | – | – | –
